{"source": "PubChem BioAssay (NCATS)", "note": "Records with an inconclusive call do not appear. Where a call stands in place of a potency, no number is given. Activity calls are given as the source filed them. Calls follow the shape of the dose curve; as a rule, active = well fitted inhibition curve with a large enough effect; inconclusive = small, poorly fitted or top-dose-only effect; inactive = flat fitted curve, though single readings scatter.", "data": [{"biological_target": "Calcium and integrin-binding protein 1 (Homo sapiens) (UniProt Q99828)", "sequence (Q99828 whole entry, looked up)": "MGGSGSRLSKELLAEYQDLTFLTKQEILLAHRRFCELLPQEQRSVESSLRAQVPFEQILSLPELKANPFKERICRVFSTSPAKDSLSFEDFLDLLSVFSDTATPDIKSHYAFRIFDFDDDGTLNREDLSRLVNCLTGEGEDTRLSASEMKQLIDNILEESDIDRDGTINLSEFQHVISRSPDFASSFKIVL", "test": "Primary qHTS for Identification of Calcium Integrin Binding Protein 1 (CIB1) Competitor (AID 1508620);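 also: GST tagged CIB1 binding a fluorescein labelled alphaIIb integrin peptide tracer; top concentration of the series differs between compounds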", "settings": "CIB1-GST / FITC-alphaIIb peptide fluorescence polarization; series mostly up to 114 µM", "procedure,_shortened": "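Fluorescence polarization competition: CIB1-GST (1 uM final) preincubated with compound 15 min at room temperature, then FITC-labeled alphaIIb peptide (100 nM final) added for another 15 min. Polarization read at Ex 480/Em 540.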", "values": [{"smiles": "Fc1cc(Nc2nc(-c3ccncc3)nc3ccccc23)ccc1-c1cc(F)c(F)c(F)c1", "Potency": "inactive"}, {"smiles": "N#Cc1nc(Nc2ccc3ccccc3c2)nc(NC2CCCC2)n1", "Potency": "inactive"}, {"smiles": "O=C(/C=C/c1c(F)c(F)c(F)c(F)c1F)Nc1cccc([S+](=O)([O-])Nc2ccccc2F)c1", "Potency": "inactive"}, {"smiles": "COc1cccc(C2c3c(ncn(-c4ccccc4Cl)c3=N)Oc3ccc4ccccc4c32)c1", "note": "(centres undefined)", "Potency": "inactive"}, {"smiles": "O=C(O)C1C2C(=O)N(c3ccccc3)C[C@@]23C=C[C@@H]1O3", "note": "(some centres undefined)", "Potency": "inactive"}, {"smiles": "O=C(Nc1ccc2c(c1)OCCO2)Nc1nnc(-c2ccncc2)s1", "Potency": "inactive"}, {"smiles": "O=C1CCc2cc(S(=O)(=O)Nc3ccc(Cl)cc3)ccc2N1", "Potency": "inactive"}, {"smiles": "CS(=O)(=O)c1ccc(C(=O)OCC(=O)N2CCN(C3CCCCC3)CC2)cc1[N+](=O)[O-]", "Potency": "inactive"}, {"smiles": "Cc1cccc(-n2cnc3cc(C(=O)N4CCCCCC4)ccc32)c1", "Potency": "inactive"}, {"smiles": "COc1cccc(Cn2ncc3c4sc(Br)cc4n(C)c3c2=O)c1", "Potency": "inactive"}, {"smiles": "Cc1cnccc1-c1nc(Nc2ccc(F)c(F)c2)c2ccccc2n1", "Potency": "inactive"}, {"smiles": "COc1cccc(-c2nnc3n2N=C(c2ccc(OC)cc2OC)CS3)c1", "Potency": "inactive"}, {"smiles": "Cc1ccc(OCCn2c(CCNC(=O)c3ccc(Br)cc3)nc3ccccc32)cc1", "Potency": "inactive"}, {"smiles": "Cc1cc(C)nc(NC(=S)N2CCN(c3ccccn3)CC2)c1", "Potency": "inactive"}, {"smiles": "COc1cccc(CNc2ccc(S(=O)(=O)Nc3nccs3)cc2)c1O", "Potency": "inactive"}, {"smiles": "O=C(CNC(=O)c1cccc2ccccc12)OC(C(=O)Nc1cc(C(F)(F)F)ccc1Cl)c1ccccc1", "note": "(centres undefined)", "Potency": "inactive"}, {"smiles": "CCCCn1cnc2cc(C(=O)N3CCCCC3)ccc21", "Potency": "inactive"}, {"smiles": "CCOc1ccc(CCNC(=O)c2csc(Br)n2)cc1OCC", "Potency": "inactive"}, {"smiles": "CC(=O)NC1CCN(c2nc(-c3ccc(Br)cc3)cs2)CC1", "Potency": "inactive"}, {"smiles": "Cc1cc2c(s1)c1cnn(Cc3cc(F)ccc3F)c(=O)c1n2C", "Potency": "inactive"}, {"smiles": "CCOC(=O)c1[nH]c2c(c1C)C(=O)CCC2", "Potency": "inactive"}, {"smiles": "O=c1c2ccccc2nc2sc(Nc3cccc(Cl)c3)nn12", "Potency": "inactive"}, {"smiles": "CC(=O)c1ccc(N2CCN(S(=O)(=O)c3ccc4c(c3)CCCC(=O)N4)CC2)cc1", "Potency": "inactive"}, {"smiles": "CCOc1ccc(CCNC(=O)c2ccc(C3(C(F)(F)F)N=N3)cc2)cc1OCC", "Potency": "inactive"}]}]}
